Consider five compounds from PubChem BioAssay (EPA / NIEHS).

A word on the AC50: it is the concentration at which the activity in the assay is half-maximal.

For assay [1], the target named is Paired box protein Pax-6 (Homo sapiens) (UniProt P26367). Description: ATG_Pax6_CIS: Attagene CIS-FACTORIAL HepG2 Assay for human Paired Box 6 (PAX6) (AID 2282956). Conditions: HepG2 CIS-FACTORIAL PAX6 reporter transcription, RNA readout; actives raise or lower the signal. A digest of the protocol: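 Transient MRTU transfection of HepG2 → compound exposure 24 h → TriZol RNA, oligo(dT) RT → PCR, 6-FAM primer extension, HpaI cut → capillary electrophoresis; activity fitted both directions against DMSO.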

The nature of assay [2]: ATG_PXRE_CIS: Attagene CIS-FACTORIAL HepG2 Assay for human Pregnane X Receptor Element (PXRE) (AID 2282957). Conditions: HepG2 Attagene CIS-FACTORIAL PXRE reporter, mRNA; actives raise or lower the signal. The method in brief:
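Multiplexed cis-reporter assay in transiently transfected human HepG2 cells; 24 h chemical exposure. Reporter transcripts quantified by RT-PCR with fluorescent labeling and capillary electrophoresis.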

Assay [3] can be described thus: ATG_PPRE_CIS: Attagene CIS-FACTORIAL HepG2 Assay for human Peroxisome Proliferator-activated Response Element (PPRE) (AID 2282958). Conditions: HepG2 PPRE cis-element reporter, Attagene transcription factor profiling; actives raise or lower the signal. A digest of the protocol: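 Cells are first transfected transiently with the multiplexed reporter library, then dosed for 24 h. Total RNA is reverse-transcribed, amplified, fluorescently end-labeled and HpaI-cut before capillary electrophoresis; activity is fitted bidirectionally against DMSO controls.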

Assay [4] can be described thus: ATG_Sox_CIS: Attagene CIS-FACTORIAL HepG2 Assay for human SRY-box transcription factor (SOX) (AID 2282960). Conditions: HepG2 Attagene cis-factorial SOX reporter, mRNA; actives raise or lower the signal. A digest of the protocol: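 Transient MRTU transfection of HepG2; 24 h compound incubation; TriZol RNA, oligo(dT) RT, PCR, 6-FAM primer extension, HpaI cut, CE. Bidirectional fit, DMSO = baseline.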

Assay [5] concerns the target Transcription factor Sp1 (Homo sapiens) (UniProt P08047). Kind of assay: ATG_Sp1_CIS: Attagene CIS-FACTORIAL HepG2 Assay for human Specificity Protein 1 (Sp1) (AID 2282961). Conditions: HepG2 Sp1 cis-reporter transcription, actives raise or lower the signal. The method in brief:
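Endogenous Sp1 activity was gauged in human liver HepG2 cells bearing transfected reporter units under a cis-regulating promoter. After 24 h dosing, reporter mRNA was quantified by RT-PCR with capillary electrophoresis, and activity fitted bidirectionally versus DMSO.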

Assay [6] in a line: ATG_SREBP_CIS: Attagene CIS-FACTORIAL HepG2 Assay for human Sterol Regulatory Element Binding (SREBP) (AID 2282962). Conditions: HepG2 Attagene cis-factorial SREBP reporter, mRNA; actives raise or lower the signal. A digest of the protocol:
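Transfected HepG2 (cis-regulated reporter library, endogenous TFs) → compound 24 h → total RNA → oligo(dT) RT → reporter-specific PCR → FAM primer extension, HpaI cut → CE fluorescence. Fit bidirectional vs DMSO.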

In assay [7] the target is Signal transducer and activator of transcription 3 (Homo sapiens) (UniProt P40763). Kind of assay: ATG_STAT3_CIS: Attagene CIS-FACTORIAL HepG2 Assay for human Signal Transducer and Activator of Transcription 3 (STAT3) (AID 2282963). Conditions: HepG2, Attagene cis-factorial STAT3 reporter transcription; actives raise or lower the signal. A digest of the protocol:
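After a 24 h compound incubation, total RNA from MRTU-transfected HepG2 cells was converted to cDNA and reporter sequences PCR-amplified, labelled and profiled by capillary electrophoresis. Gain and loss of signal were referenced to DMSO.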

The nature of assay [8]: ATG_TA_CIS: Attagene CIS-FACTORIAL HepG2 Assay for human TA Basal Promoter (AID 2282964). Conditions: HepG2 Attagene CIS-factorial TA basal promoter reporter; actives raise or lower the signal. A digest of the protocol:
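Steps: transfect HepG2 with MRTUs; dose 24 h; isolate RNA, DNase-treat, reverse-transcribe; PCR and FAM-label reporter cDNA; digest with HpaI 2h at 37 C; run capillary electrophoresis. Activity fitted both directions against DMSO.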

Assay [9] is described as follows: ATG_TCF_b_cat_CIS: Attagene CIS-FACTORIAL HepG2 Assay for human T-Cell-Factor with beta-catenin (TCF/b-cat) (AID 2282965). Conditions: HepG2 TCF/beta-catenin cis-reporter transcription, actives raise or lower the signal. The method in brief:
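Measured: reporter mRNA in HepG2 transiently transfected with cis-promoter reporter units, 24 h after chemical addition. Fitting was bidirectional, DMSO as negative control.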

The nature of assay [10]: ATG_TAL_CIS: Attagene CIS-FACTORIAL HepG2 Assay for human TAL Basal Promoter (AID 2282966).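 Note: background control endpoint measuring basal TAL promoter reporter mRNA not a specific factor.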 Conditions: HepG2 Attagene cis-factorial TAL promoter reporter; actives raise or lower the signal. The method in brief:
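Steps: transfect HepG2 with multiple reporter transcription units; dose 24 h; isolate RNA, reverse-transcribe, PCR-amplify, label with 6-FAM, digest with HpaI; resolve by capillary electrophoresis. Bidirectional fitting against DMSO baseline.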

Assay [11] can be described thus: ATG_TGFb_CIS: Attagene CIS-FACTORIAL HepG2 Assay for human Transforming Growth Factor (TGF) (AID 2282967). Conditions: HepG2 Attagene CIS TGFb reporter, mRNA transcription; actives raise or lower the signal. A digest of the protocol:
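Cells were dosed for 24 hours, after which total RNA was reverse-transcribed and reporter sequences amplified, labeled and sized by capillary electrophoresis. Activity was fitted in both directions against DMSO.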

A short description of assay [12]: ATG_VDRE_CIS: Attagene CIS-FACTORIAL HepG2 Assay for human Vitamin D Receptor Element (VDRE) (AID 2282968). Conditions: HepG2 VDRE cis-reporter transcription, actives raise or lower the signal. A digest of the protocol: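 In transiently transfected HepG2 liver cells, gain or loss of reporter mRNA after 24 h exposure is scored relative to DMSO, using fluorescence detection by capillary electrophoresis of RT-PCR products.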

The target in assay [13] is X-box-binding protein 1 (Homo sapiens) (UniProt P17861). Description: ATG_Xbp1_CIS: Attagene CIS-FACTORIAL HepG2 Assay for human X-box Binding Protein 1 (XBP1) (AID 2282972). Conditions: HepG2 XBP1 cis-element reporter, Attagene multiplex; actives raise or lower the signal. A digest of the protocol:
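HepG2, transient MRTU transfection (cis-promoter driven), 24 h compound exposure. Total RNA → oligo(dT) RT → PCR → 6-FAM labeling → HpaI cut → CE. Bidirectional fit vs DMSO.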

A short description of assay [14]: ATG_M_19_TRANS: Attagene TRANS-FACTORIAL HepG2 Assay for M19 Transcription Factor (Internal Marker) (AID 2282974; active = hit-call score of the fitted dose curve at least 0.9, where 1 is the maximum). Conditions: HepG2 Attagene TRANS-FACTORIAL M19 internal marker reporter. A digest of the protocol:
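Cells: human HepG2, transiently transfected with multiplexed reporter transcription units. Exposure: 24 h. Detection: RT-PCR of reporter mRNA with capillary electrophoresis. Analysis: gain-of-signal vs DMSO.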

Assay [15] is described as follows: ATG_GAL4_TRANS: Attagene TRANS-FACTORIAL HepG2 Assay for GAL4 (Internal Marker) (AID 2282976; active = hit-call score of the fitted dose curve at least 0.9, where 1 is the maximum). Conditions: HepG2 Attagene TRANS GAL4 internal marker reporter. The method in brief:
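Liver HepG2 line bearing multiplexed GAL4-UAS reporter constructs; 24 h chemical treatment. Transcripts were quantified as fluorescent fragments on capillary electrophoresis after RT-PCR and HpaI cut, with activity fitted upward from DMSO.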

Assay [16] concerns the target Estrogen receptor (Homo sapiens) (UniProt P03372). Kind of assay: ATG_ERa_TRANS: Attagene TRANS-FACTORIAL HepG2 Assay for human Estrogen Receptor alpha (ERa) (AID 2282970; active = hit-call score of the fitted dose curve at least 0.9, where 1 is the maximum). Conditions: HepG2 Attagene TRANS ERa GAL4 reporter, mRNA. The method in brief: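 Multiplexed cell-based reporter format in HepG2: chimeric ERa-Gal4 protein drives GAL4-UAS reporter transcription. Fluorescent reporter mRNA quantified by capillary electrophoresis 24 hours after dosing; endpoint fitted as signal gain against DMSO.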

The nature of assay [17]: ATG_RORE_CIS: Attagene CIS-FACTORIAL HepG2 Assay for human RAR-related Orphan Receptor Element (RORE) (AID 2282959). Conditions: HepG2 Attagene cis-factorial RORE reporter, mRNA; actives raise or lower the signal. A digest of the protocol:
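Cells were HepG2 carrying transfected cis-regulated reporter constructs, dosed for 24 hours. Total RNA was reverse-transcribed and reporter cDNA amplified, fluorescently labeled and sized by capillary electrophoresis. Activity was fitted bidirectionally relative to DMSO.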

The target in assay [18] is Nuclear receptor subfamily 1 group I member 3 (Homo sapiens) (UniProt Q14994). Kind of assay: ATG_CAR_TRANS: Attagene TRANS-FACTORIAL HepG2 Assay for human Constitutive Androstane Receptor (CAR) (AID 2282969; active = hit-call score of the fitted dose curve at least 0.9, where 1 is the maximum;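 note: activators raise reporter mRNA above DMSO so AC50 marks induction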). Conditions: HepG2 Attagene TRANS-FACTORIAL CAR reporter. The method in brief: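 Readout is reporter mRNA induction, quantified by fluorescent primer extension and capillary electrophoresis after RT-PCR. Cells were HepG2 transiently carrying chimeric NR-Gal4 constructs with GAL4-UAS reporters, treated for 24 h; activity scored upward from DMSO.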

In assay [19] the target is Steroid hormone receptor ERR1 (Homo sapiens) (UniProt P11474). Description: ATG_ERRa_TRANS: Attagene TRANS-FACTORIAL HepG2 Assay for human Estrogen-Related Receptor alpha (ERRa) (AID 2282971; active = hit-call score of the fitted dose curve at least 0.9, where 1 is the maximum). Conditions: HepG2 Attagene TRANS reporter, ERRa transactivation. A digest of the protocol:
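Signal gain relative to DMSO for an ERRa-Gal4 chimeric receptor, read as reporter mRNA by RT-PCR/capillary electrophoresis. Human HepG2 liver cells, transient multiplex reporter transfection, 24 h chemical exposure.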

The structures appear in SMILES notation. Results filed as inconclusive are left out. The source made the active and inactive calls. Rule for the calls, unless noted: active = hit-call score of the fitted dose curve at least 0.9, where 1 is the maximum; inactive = score below 0.9.

Chain of Signal transducer and activator of transcription 3 (Homo sapiens) (P40763 whole entry, looked up): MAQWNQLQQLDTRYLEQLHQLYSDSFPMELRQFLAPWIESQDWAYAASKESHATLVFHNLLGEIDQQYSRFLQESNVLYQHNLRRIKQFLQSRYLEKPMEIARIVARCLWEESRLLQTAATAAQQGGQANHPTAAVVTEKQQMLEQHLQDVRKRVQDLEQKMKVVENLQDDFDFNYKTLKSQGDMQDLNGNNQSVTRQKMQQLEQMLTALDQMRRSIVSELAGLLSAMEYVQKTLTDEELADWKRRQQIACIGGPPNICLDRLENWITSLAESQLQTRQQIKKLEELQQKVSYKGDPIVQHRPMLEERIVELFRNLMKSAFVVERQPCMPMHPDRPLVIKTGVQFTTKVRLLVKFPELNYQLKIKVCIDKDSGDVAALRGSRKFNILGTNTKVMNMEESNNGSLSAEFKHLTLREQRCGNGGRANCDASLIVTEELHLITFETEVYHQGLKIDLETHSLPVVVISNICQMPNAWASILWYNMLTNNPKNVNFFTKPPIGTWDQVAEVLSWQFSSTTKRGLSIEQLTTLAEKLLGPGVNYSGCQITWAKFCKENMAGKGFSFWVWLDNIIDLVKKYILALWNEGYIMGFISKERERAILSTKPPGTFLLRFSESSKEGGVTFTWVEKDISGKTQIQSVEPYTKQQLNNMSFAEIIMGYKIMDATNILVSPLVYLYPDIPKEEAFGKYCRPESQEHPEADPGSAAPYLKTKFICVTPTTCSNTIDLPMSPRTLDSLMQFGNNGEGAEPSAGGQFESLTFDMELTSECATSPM
Chain of Paired box protein Pax-6 (Homo sapiens) (P26367 whole entry, looked up): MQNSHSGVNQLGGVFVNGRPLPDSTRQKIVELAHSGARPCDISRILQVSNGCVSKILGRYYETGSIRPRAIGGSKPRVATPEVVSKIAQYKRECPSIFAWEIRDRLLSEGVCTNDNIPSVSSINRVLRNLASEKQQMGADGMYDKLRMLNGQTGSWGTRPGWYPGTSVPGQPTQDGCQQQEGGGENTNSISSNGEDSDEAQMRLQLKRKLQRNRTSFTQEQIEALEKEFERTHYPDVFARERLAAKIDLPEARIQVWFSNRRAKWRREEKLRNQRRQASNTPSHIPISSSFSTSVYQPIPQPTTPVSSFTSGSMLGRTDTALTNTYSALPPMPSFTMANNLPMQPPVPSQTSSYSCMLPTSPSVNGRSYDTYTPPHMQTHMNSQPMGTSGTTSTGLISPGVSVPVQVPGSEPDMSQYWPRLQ
Chain of X-box-binding protein 1 (Homo sapiens) (P17861 whole entry, looked up): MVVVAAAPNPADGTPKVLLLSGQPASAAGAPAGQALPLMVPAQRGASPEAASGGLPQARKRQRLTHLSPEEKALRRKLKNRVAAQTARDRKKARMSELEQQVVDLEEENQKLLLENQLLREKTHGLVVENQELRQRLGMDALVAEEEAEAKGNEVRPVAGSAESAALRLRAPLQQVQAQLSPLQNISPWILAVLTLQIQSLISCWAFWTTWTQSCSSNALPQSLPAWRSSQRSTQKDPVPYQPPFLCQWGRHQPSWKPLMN
Chain of Transcription factor Sp1 (Homo sapiens) (P08047 whole entry, looked up): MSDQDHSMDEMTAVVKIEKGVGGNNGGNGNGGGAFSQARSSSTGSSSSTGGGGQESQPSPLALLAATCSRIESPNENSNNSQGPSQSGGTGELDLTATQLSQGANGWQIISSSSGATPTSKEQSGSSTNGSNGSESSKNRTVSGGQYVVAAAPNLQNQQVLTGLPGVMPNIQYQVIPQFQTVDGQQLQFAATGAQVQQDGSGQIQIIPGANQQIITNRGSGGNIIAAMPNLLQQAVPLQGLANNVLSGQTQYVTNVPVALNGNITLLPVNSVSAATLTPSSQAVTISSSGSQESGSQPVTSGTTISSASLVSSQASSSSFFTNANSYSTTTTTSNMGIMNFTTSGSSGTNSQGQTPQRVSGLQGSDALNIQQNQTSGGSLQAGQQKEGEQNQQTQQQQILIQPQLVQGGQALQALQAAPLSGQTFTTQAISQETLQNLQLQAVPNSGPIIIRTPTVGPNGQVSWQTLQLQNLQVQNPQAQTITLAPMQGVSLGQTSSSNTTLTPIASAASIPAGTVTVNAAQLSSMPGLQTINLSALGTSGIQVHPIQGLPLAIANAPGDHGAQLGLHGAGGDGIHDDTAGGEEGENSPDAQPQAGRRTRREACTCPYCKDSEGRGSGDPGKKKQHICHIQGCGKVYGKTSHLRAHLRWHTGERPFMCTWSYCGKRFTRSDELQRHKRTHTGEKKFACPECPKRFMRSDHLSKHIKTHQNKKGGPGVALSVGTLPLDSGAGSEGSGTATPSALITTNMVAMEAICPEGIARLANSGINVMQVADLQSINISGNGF
Chain of Estrogen receptor (Homo sapiens) (P03372 whole entry, looked up, the tested form may be a part): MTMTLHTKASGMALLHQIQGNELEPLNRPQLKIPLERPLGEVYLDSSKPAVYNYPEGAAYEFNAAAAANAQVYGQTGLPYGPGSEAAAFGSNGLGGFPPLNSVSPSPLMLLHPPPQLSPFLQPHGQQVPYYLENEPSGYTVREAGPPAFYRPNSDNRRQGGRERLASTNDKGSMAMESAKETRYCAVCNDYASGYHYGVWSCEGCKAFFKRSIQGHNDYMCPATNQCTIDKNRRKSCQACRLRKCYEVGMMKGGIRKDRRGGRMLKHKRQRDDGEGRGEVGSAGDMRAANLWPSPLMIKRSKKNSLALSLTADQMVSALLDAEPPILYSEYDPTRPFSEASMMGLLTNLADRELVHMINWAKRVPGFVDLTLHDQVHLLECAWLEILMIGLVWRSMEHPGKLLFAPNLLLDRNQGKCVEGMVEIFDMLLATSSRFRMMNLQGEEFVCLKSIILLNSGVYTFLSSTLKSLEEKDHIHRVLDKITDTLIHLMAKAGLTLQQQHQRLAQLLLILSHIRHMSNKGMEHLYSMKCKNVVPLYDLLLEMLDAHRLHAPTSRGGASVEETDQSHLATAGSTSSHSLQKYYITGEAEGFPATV
Chain of Nuclear receptor subfamily 1 group I member 3 (Homo sapiens) (Q14994 whole entry, looked up, the tested form may be a part): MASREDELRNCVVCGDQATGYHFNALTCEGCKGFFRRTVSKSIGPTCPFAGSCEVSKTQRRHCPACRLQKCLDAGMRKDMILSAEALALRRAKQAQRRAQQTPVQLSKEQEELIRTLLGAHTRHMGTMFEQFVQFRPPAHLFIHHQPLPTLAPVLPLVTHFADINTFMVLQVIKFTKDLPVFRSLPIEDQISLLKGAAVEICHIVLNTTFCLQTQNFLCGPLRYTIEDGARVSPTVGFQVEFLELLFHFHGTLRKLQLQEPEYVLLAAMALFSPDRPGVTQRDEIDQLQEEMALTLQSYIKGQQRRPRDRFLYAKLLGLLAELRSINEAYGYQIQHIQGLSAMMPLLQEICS
Chain of Steroid hormone receptor ERR1 (Homo sapiens) (P11474 whole entry, looked up, the tested form may be a part): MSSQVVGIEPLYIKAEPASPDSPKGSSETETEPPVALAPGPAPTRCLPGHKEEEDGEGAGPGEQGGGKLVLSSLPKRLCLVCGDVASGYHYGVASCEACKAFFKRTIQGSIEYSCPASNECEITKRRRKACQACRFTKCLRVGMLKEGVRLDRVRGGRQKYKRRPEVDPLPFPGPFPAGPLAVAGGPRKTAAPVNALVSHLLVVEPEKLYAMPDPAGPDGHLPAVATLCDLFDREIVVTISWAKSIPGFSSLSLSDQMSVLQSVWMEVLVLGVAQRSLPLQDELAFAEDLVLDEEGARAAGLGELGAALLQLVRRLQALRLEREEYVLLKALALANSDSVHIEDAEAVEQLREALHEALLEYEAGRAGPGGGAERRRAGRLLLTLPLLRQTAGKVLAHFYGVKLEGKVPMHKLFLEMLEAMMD

For the compound `COc1ccc(O)cc1`, the compound was classed as inactive in assay [1], in assay [3], in assay [4], in assay [5], in assay [6] and in [7]. In addition, the call in [8], in [9], in assay [10], in [11], in assay [12] and in assay [13] was inactive. The compound was called inactive in assay [14] and in assay [15]. Moreover, the AC50 in [2] was 57.5 µM (active).

On to `O=c1[nH]c(=O)n([C@H]2CCCO2)cc1F`, for which the compound was called inactive in assay [1], in [2], in [3], in assay [4], in assay [5] and in assay [6]. Also, the compound was called inactive in assay [7], in [8], in assay [9], in [10], in [11] and in assay [13].

Turning to `Cc1ccc2n[nH]nc2c1`, the outcome in assay [1], in assay [2], in assay [3], in [4], in assay [5] and in assay [6] was inactive. Further, the call in assay [7], in assay [8], in assay [9], in assay [10], in assay [11] and in assay [12] was inactive. The result in assay [16] and in assay [13] was inactive.

Turning to `CCCCO`, the compound was classed as inactive in assay [1], in assay [2], in assay [3], in [5], in assay [7] and in [8]. For the same compound, the compound was called inactive in [9], in assay [10], in [11], in assay [12], in [13] and in [14]. In addition, the compound was called inactive in assay [15].

In the case of `O=C1O[C@@H]2[C@@H](O)[C@H](O)O[C@@H]2[C@H]1O`, the outcome in assay [1], in [2], in assay [17], in [4], in [5] and in assay [6] was inactive. Further, the compound was classed as inactive in [7], in assay [8], in assay [9], in [10], in assay [11] and in [12]. The outcome in assay [18], in assay [16], in assay [19] and in assay [13] was inactive.
